About 83,000 compounds went through this panel and 20% of them were active in at least one assay; those are over-represented in the sample as a whole.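 Negative percent growth values reflect cell death: -40 means 40% of the cells present at the start died, and -100 means all died.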 Values without a mark were called inactive. Active and inactive are the calls of the source. How the source made its calls: active means growth percent below 10; inactive means the rest.
Key:
Assay in all cases: NCI-60 one-dose screen, 48 h (100 = growth as untreated, 0 = no growth, -100 = all killed)
Conditions in all cases: 10 µM unless noted
NCI-H23 lung = system: NCI-H23 lung
NCI-H226 lung = system: NCI-H226 lung
NCI-H322M lung = system: NCI-H322M lung
HOP-62 NSCLC = system: HOP-62 NSCLC
NCI-H460 lung = system: NCI-H460 lung
HOP-92 NSCLC = system: HOP-92 NSCLC
NCI-H522 lung = system: NCI-H522 lung
A549/ATCC NSCLC = system: A549/ATCC NSCLC
786-0 renal = system: 786-0 renal
COLO 205 colon = system: COLO 205 colon

Row | SMILES | growth (NCI-H23 lung) | growth (NCI-H226 lung) | growth (NCI-H322M lung) | growth (HOP-62 NSCLC) | growth (NCI-H460 lung) | growth (HOP-92 NSCLC) | growth (NCI-H522 lung) | growth (A549/ATCC NSCLC) | growth (786-0 renal) | growth (COLO 205 colon)
1 | CC(C)(C#N)c1cc(C(=O)Nc2cc(Nc3ncccc3-c3ncnc4nc[nH]c34)ccc2F)cc(C(F)(F)F)c1 | 24.3% | 41.8% | 67.2% | 45.7% | 35.9% | -5.84% (active) | 62% | 49.7% | 64% | 11.9%
2 | COc1ccc(-c2cn(Cc3ccc4c(Br)cc(Br)c(O)c4n3)nn2)cc1 | 95.5% | 101% | 100% | 98.4% | 105% | 80.3% | 58.5% | 98.7% | 104% | 107%
3 | O=C(CSc1nnc(-c2cc(-c3ccc(Cl)cc3)nc3ccccc23)n1-c1ccccc1)Nc1ccc(Cl)cc1 | 99.7% | 95% | 102% | 114% | 100% | 111% | 93.4% | 96.2% | 96.8% | 115%
4 | CCCCC1=C(Br)C(=O)c2ncccc2C1=O | 95% | 97.8% | 100% | 91.3% | 105% | 46.2% | 74.3% | 94.8% | 93.3% | -6.16% (active)
5 | CCOC(=O)c1c2c(n3ccc(NC(=O)CCN4CCCC4)cc13)C(=O)c1ncccc1C2=O | -72.5% (active) | 63.6% | -76.7% (active) | -68.5% (active) | -79.9% (active) | 56.2% | -37% (active) | -66.6% (active) | -88.2% (active) | 15.4%
6 | CC(C)CCc1nc2ccc(NCc3ccc(OCCN4CCC(C)CC4)cc3)cc2[nH]1 | 94.9% | 67.4% | 99.2% | 83.6% | 100% | 53.5% | 102% | 99.9% | 76.6% | 66%
7 | O=C(/C=C/C12c3ccccc3C(c3ccccc31)C1C(=O)NC(=O)C12)c1cccs1 (stereo not given) | 37.4% | 73.4% | 31.9% | 41.3% | 17.3% | 37.1% | 28% | 43.5% | 43.4% | 44%
8 | O=C1C(c2c(O)[nH]c3ncccc23)=Nc2ccccc21 | 76% | 89% | 79.7% | 86.8% | 47.7% | 96.9% | 76.3% | 82.4% | 84.1% | 82.8%
9 | Nc1nc(Nc2ccc([N+](=O)[O-])cc2O)nc(C(Cl)(Cl)Cl)n1 | 80.1% | 90.2% | 96.9% | 80% | 90.2% | 49.4% | 10.9% | 82.4% | 97.1% | 107%
10 | CC(C)c1nc(N(C)S(C)(=O)=O)nc(-c2ccc(F)cc2)c1/C=C/C(=O)C[C@@H](O)CC(=O)O | 99.8% | 113% | 90% | 95.8% | 108% | 84.2% | 71.4% | 89.5% | 106% | 112%
11 | COC(=O)CCc1c(/C=C2\N=C(c3ccc[nH]3)C=C2OC)[nH]c(C)c1C(=O)OCc1ccccc1 | 20.4% | 19.6% | 55.9% | -3.97% (active) | 12.4% | -9.37% (active) | -20.3% (active) | 11.9% | -26.2% (active) | 4.96% (active)
12 | CCOc1ccc(N2C(=O)CCSC2=S)cc1 | 102% | 100% | 108% | 118% | 106% | 89% | 90.9% | 106% | 106% | 112%
13 | O=C(CSc1nnc(-c2ccc(Cl)c(Cl)c2)n1-c1ccccc1)Nc1ccc(C(=O)/C=C/c2ccc(Cl)cc2)cc1 | 95.4% | 89.1% | 96.9% | 91.1% | 99.5% | 80.7% | 64.7% | 68.9% | 88.6% | 93.3%
14 | COC(=O)c1c(C(=O)OC)c2ccc3c4ncccc4ccc3n2c1C(=O)c1ccc(C)cc1 | 101% | 96.6% | 90.7% | 76.7% | 101% | 91.7% | 68% | 83.2% | 91% | 98.8%
15 | c1ccc(-c2cn3nc(-c4c[nH]c5ccccc45)sc3n2)cc1 | 87.6% | 77.3% | 71.4% | 73.6% | 89.2% | 75.5% | 61.2% | 82.6% | 102% | 87.1%
16 | Cc1cccc(C)c1NC(=O)Nc1ccccc1 | 88.4% | 107% | 80.3% | 95.8% | 44% | 128% | 49.4% | 86.8% | 110% | 102%
17 | CN1CCN(Cc2ccc(NC(=O)c3cncc(C#Cc4cnc(N)c5ccc(C#N)cc45)c3)cc2C(F)(F)F)CC1 | -22% (active) | -35.1% (active) | 26.6% | 2.55% (active) | -49.3% (active) | -15.2% (active) | 5.63% (active) | -53% (active) | -71.8% (active) | -71.9% (active)
18 | C#CC(F)(F)[C@]1(O)CCC2C3CCC4=CC(=O)CCC4=C3[C@@H](c3ccc(N(C)C)cc3)C[C@@]21C (stereo not given in full) | 96.5% | 98.5% | 92.8% | 90.6% | 93.4% | 67.8% | 64.7% | 64.8% | 69% | 101%
19 | O=C(c1ccccc1)[C@@H](c1ccccc1)[C@]1(O)C(=O)Nc2ccccc21 | 95% | 83.1% | 87.4% | 77.3% | 95% | 74% | 93.7% | 103% | 97.7% | 84.1%
20 | CCCCCCCCNc1ncnc2c1ncn2Cc1nnc2c3ccccc3c(Cl)nn12 | 59.6% | 39.9% | 77.8% | 54.3% | 53.3% | 3.23% (active) | 52.9% | 73.1% | 47.7% | 65.5%
21 | Nc1ncc(-c2ccc3ncnc(N4CCc5cc(F)c(Cl)cc54)c3c2)cc1C=O | 31.6% | 37.2% | 2.51% (active) | 15.2% | 11.8% | -22.8% (active) | 26.7% | 7.18% (active) | 8.62% (active) | 19.6%

— PubChem BioAssay (NCI)
